The values below come from PubChem BioAssay (NCI).

The panel holds about 83,000 compounds, 20% with a hit somewhere; the sample as a whole holds those more often.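 Testing used 96-well plates and a 48-hour single-concentration exposure. Example: -40 means 40% of the starting cells died.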 Activity calls are given as the source filed them. Rule for the calls: active = growth percent below 10; inactive = the rest.

This test has as its system HL-60(TB) leukemia. Put plainly: NCI-60 one-dose screen, 48 h (100 = growth as untreated, 0 = no growth, -100 = all killed). The settings on record: 10 µM unless noted.
Regarding `Cc1cc(C)c2nc(Nc3nc(C)c(C)c(=O)[nH]3)nc(C)c2c1`, the growth was -10.2% (active).
On to `CCCCn1sc(=O)n(Cc2ccc(CNC(=O)OCc3ccc4c(Br)cc(Br)c(O)c4n3)cc2)c1=O`, for which the growth was -60.6% (active).
`O=C1NCCc2c1noc2-c1ccccc1`: the growth is 102% (inactive).
`Oc1ccccc1-c1nc2c3ccccc3c3ccccc3c2o1`: the growth was 88% (inactive).
Regarding `O=[N+]([O-])c1ccc(-c2cc3c(Nc4ccc(Sc5nc6ccccc6s5)c(Cl)c4)ncnc3s2)cc1`, the growth was 21.6% (inactive).
The figure for `CCN(CC)CCC(CNc1c(C)cnc2cc(Cl)ccc12)c1ccc(Cl)cc1` (centres undefined) is 52.5% (inactive); for `O=C(O)c1cccc2oc(-c3ccccc3O)nc12` it is 49.8% (inactive); for `CC(=O)OC1CC2C(C)(C)CCC[C@]2(C)C2=C1C(O)=C(C(C)C)C(=O)C2=O` (some centres undefined) it is 3.12% (active).
Next, `COc1cc(/C=C/c2cc(/C=C/c3ccc(O)c(OC)c3)n(-c3ccccc3)n2)ccc1O`: -42.2% (active); `CN(C)C(=O)c1cc2cnc(Nc3ccc(-c4csc5c(=S)cc(N6CCOCC6)oc45)cc3)nc2n1C1CCCC1`: -30.6% (active).
The figure for `COC(=O)CCCCCn1c2ccccc2c2c3c(c4c5ccccc5[nH]c4c21)C(=O)N(O)C3=O` is 19.1% (inactive); for `CC(=O)N1N=C(c2ccc(Nc3nc(Nc4ccc(F)cc4)nc(Nc4ccc(Cl)cc4)n3)cc2)CC1c1ccc(N(C)C)cc1` (centres undefined) it is 19% (inactive); for `CC1(C)Nc2cccc3c(N=Nc4ccc(N=Nc5ccccc5)c5ccccc45)ccc(c23)N1` it is 86.1% (inactive).
As to `O[C@@H]1CO[C@H]2[C@@H]1OC[C@@H]2O`, the growth is 98% (inactive).
